Test results reported in PubChem BioAssay (Tox21).
“And” between values parts separate entries of the source, which are not always exact repeats. Equal entries are not always repeated. Records with an inconclusive call do not appear. A call without a number means that no potency is given here. The source made the active and inactive calls. The call rests on the fitted dose curve; in most records, active means well fitted curve in the direction sought with a large enough effect in the repeat runs; inconclusive means weak or mixed curves; inactive means no such curve, though single readings can be large; an effect the other way counts as inactive or inconclusive.

experiment: qHTS RealTime-Glo MT Cell Viability Assay in HepG2 cells - 16 hour (AID 1224885); settings: RealTime-Glo luminescence; series mostly up to 76.8 µM; further: nearly all actives have a fitted effect of over 50% in size
Outline: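 qHTS, HepG2, 600 cells/well, RealTime-Glo (NanoLuc + prosubstrate) added with cells; 5 h preincubation; DMSO compound addition; 37 C; luminescence at 0/8/16/24/32/40 h.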

Structure (SMILES)	outcome
c1ccc(OP(Oc2ccccc2)Oc2ccccc2)cc1	inactive
COC(=O)c1ccccc1N	inactive
CCOP(=S)(OCC)Oc1cnc2ccccc2n1	inactive
CCCN(CCC)N=O	inactive
CN(N=O)c1ccccc1	inactive
CC(C)OC(=O)Nc1cccc(Cl)c1	inactive
CCCCOC(=O)c1ccccc1C(=O)OCCCC	inactive
CCCCN(CCCC)SN(C)C(=O)Oc1cccc2c1OC(C)(C)C2	inactive
CC(NC(C)(C)C)C(=O)c1cccc(Cl)c1 (stereo not drawn)	inactive
CC(C)(C)C(O)(CCc1ccc(Cl)cc1)Cn1cncn1 (stereo not drawn)	inactive
CC(C)C#N	inactive
Cc1cc(Cl)ccc1O	inactive
O=S(=O)(c1ccc(O)cc1)c1ccc(O)cc1	inactive
Cc1ccc([N+](=O)[O-])cc1C	inactive
C1CN2CCN1CC2	inactive
CC(C)(Cl)Cl	inactive
CC(C)(C)OOC(=O)c1ccccc1	inactive
CCc1cccc(C)c1N(C(=O)CCl)C(C)COC (stereo not drawn)	inactive
c1ccc2c(c1)Oc1ccccc1O2	inactive

Structure (SMILES)	outcome
O=[N+]([O-])c1ccc(Oc2ccc(Cl)cc2Cl)cc1	inactive
CCC[N+](=O)[O-]	inactive
Nc1c(Cl)c(Cl)nc(C(=O)O)c1Cl	inactive
CC(=O)C=C(C)C	inactive
C#CC(C)(C)NC(=O)c1cc(Cl)cc(Cl)c1	inactive
CN(C)CCO	inactive
OC(O)C(Cl)(Cl)Cl	inactive
CC1C=[C-]C=C1.[C-]#[O+].[C-]#[O+].[C-]#[O+].[Mn]	inactive
CCN(CC)c1ccccc1	inactive
CCC(C)(CC)c1cc(NC(=O)c2c(OC)cccc2OC)on1	inactive
CCC12COCN1COC2	inactive
CC(C)NC(=O)N1CC(=O)N(c2cc(Cl)cc(Cl)c2)C1=O	inactive
C1CC2OC2CC1C1CO1 (stereo not drawn)	inactive
CC(C#N)CCC#N (stereo not drawn)	inactive
Nc1ccccc1C(=O)O	inactive
CCOP(=S)(OCC)SCCSCC	inactive
[O-][Cl+2]([O-])O	inactive
Clc1cccc(Cl)c1Cl	inactive

experiment: qHTS RealTime-Glo MT Cell Viability Assay in HEK293 cells - 24 hour (AID 1224886); settings: RealTime-Glo luminescence; series mostly up to 76.8 µM; further: nearly all actives have a fitted effect of over 50% in size; further: potency means the concentration at half of the fitted maximal effect
Outline: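 Assay medium contained NanoLuc luciferase plus cell-permeant prosubstrate, added with HEK293 cells at 600 cells/well. After 5 h at 37 C/5% CO2 compounds were added; plates stayed at 37 C for 40 h with serial luminescence reads.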

Structure (SMILES)	Potency
c1ccc(OP(Oc2ccccc2)Oc2ccccc2)cc1	inactive
COC(=O)c1ccccc1N	inactive
CCOP(=S)(OCC)Oc1cnc2ccccc2n1	inactive
CCCN(CCC)N=O	inactive
CN(N=O)c1ccccc1	inactive
CC(C)OC(=O)Nc1cccc(Cl)c1	inactive
CCCCOC(=O)c1ccccc1C(=O)OCCCC	inactive
CC(NC(C)(C)C)C(=O)c1cccc(Cl)c1 (stereo not drawn)	inactive
CC(C)(C)C(O)(CCc1ccc(Cl)cc1)Cn1cncn1 (stereo not drawn)	49.6 µM (active) and 54.9 µM (active)
CC(C)C#N	inactive
Cc1cc(Cl)ccc1O	inactive
O=S(=O)(c1ccc(O)cc1)c1ccc(O)cc1	inactive
Cc1ccc([N+](=O)[O-])cc1C	inactive
C1CN2CCN1CC2	inactive
CC(C)(Cl)Cl	inactive
CC(C)(C)OOC(=O)c1ccccc1	inactive
CCc1cccc(C)c1N(C(=O)CCl)C(C)COC (stereo not drawn)	inactive
c1ccc2c(c1)Oc1ccccc1O2	inactive

Structure (SMILES)	Potency
CCC[N+](=O)[O-]	inactive
Nc1c(Cl)c(Cl)nc(C(=O)O)c1Cl	inactive
CC(=O)C=C(C)C	inactive
C#CC(C)(C)NC(=O)c1cc(Cl)cc(Cl)c1	inactive
CN(C)CCO	inactive
OC(O)C(Cl)(Cl)Cl	inactive
CC1C=[C-]C=C1.[C-]#[O+].[C-]#[O+].[C-]#[O+].[Mn]	inactive
CCN(CC)c1ccccc1	inactive
CCC(C)(CC)c1cc(NC(=O)c2c(OC)cccc2OC)on1	inactive
CCC12COCN1COC2	inactive
CC(C)NC(=O)N1CC(=O)N(c2cc(Cl)cc(Cl)c2)C1=O	inactive
C1CC2OC2CC1C1CO1 (stereo not drawn)	inactive
CC(C#N)CCC#N (stereo not drawn)	inactive
Nc1ccccc1C(=O)O	inactive
CCOP(=S)(OCC)SCCSCC	inactive
[O-][Cl+2]([O-])O	inactive
Clc1cccc(Cl)c1Cl	inactive

experiment: A CellTox Green Cytotoxicity Assay to monitor cytotoxicity in HEK293 cells - 16 hour (AID 1224888); settings: CellTox Green fluorescence; series mostly up to 76.8 µM; further: nearly all actives have a fitted effect of over 35% in size
Outline: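 Seeding of HEK293 cells together with cytotoxicity dye preceded a 5 h incubation at 37 C/5% CO2. Test compounds in DMSO were then added and fluorescence monitored across 40 h.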

Structure (SMILES)	Potency
c1ccc(OP(Oc2ccccc2)Oc2ccccc2)cc1	inactive
COC(=O)c1ccccc1N	inactive
CCOP(=S)(OCC)Oc1cnc2ccccc2n1	inactive
CCCN(CCC)N=O	inactive
CN(N=O)c1ccccc1	inactive
CC(C)OC(=O)Nc1cccc(Cl)c1	inactive
CCCCOC(=O)c1ccccc1C(=O)OCCCC	inactive
CCCCN(CCCC)SN(C)C(=O)Oc1cccc2c1OC(C)(C)C2	inactive
CC(NC(C)(C)C)C(=O)c1cccc(Cl)c1 (stereo not drawn)	inactive
CC(C)(C)C(O)(CCc1ccc(Cl)cc1)Cn1cncn1 (stereo not drawn)	inactive
CC(C)C#N	inactive
Cc1cc(Cl)ccc1O	inactive
O=S(=O)(c1ccc(O)cc1)c1ccc(O)cc1	inactive
Cc1ccc([N+](=O)[O-])cc1C	inactive
CC(C)(Cl)Cl	inactive
CC(C)(C)OOC(=O)c1ccccc1	inactive
CCc1cccc(C)c1N(C(=O)CCl)C(C)COC (stereo not drawn)	inactive
c1ccc2c(c1)Oc1ccccc1O2	inactive

Structure (SMILES)	Potency
O=[N+]([O-])c1ccc(Oc2ccc(Cl)cc2Cl)cc1	inactive
CCC[N+](=O)[O-]	inactive
Nc1c(Cl)c(Cl)nc(C(=O)O)c1Cl	inactive
CC(=O)C=C(C)C	inactive
C#CC(C)(C)NC(=O)c1cc(Cl)cc(Cl)c1	inactive
CN(C)CCO	inactive
OC(O)C(Cl)(Cl)Cl	inactive
CC1C=[C-]C=C1.[C-]#[O+].[C-]#[O+].[C-]#[O+].[Mn]	inactive
CCN(CC)c1ccccc1	inactive
CCC(C)(CC)c1cc(NC(=O)c2c(OC)cccc2OC)on1	inactive
CCC12COCN1COC2	inactive
CC(C)NC(=O)N1CC(=O)N(c2cc(Cl)cc(Cl)c2)C1=O	inactive
C1CC2OC2CC1C1CO1 (stereo not drawn)	inactive
CC(C#N)CCC#N (stereo not drawn)	inactive
Nc1ccccc1C(=O)O	inactive
CCOP(=S)(OCC)SCCSCC	inactive
[O-][Cl+2]([O-])O	inactive
Clc1cccc(Cl)c1Cl	inactive
